Data on seven sequences can be found in article PMC7862700, “An all-to-all approach to the identification of sequence-specific readers for epigenetic DNA modifications on cytosine”.

What all share (assay): DAPPL (digital affinity profiling via proximity ligation, sequencing); 10 mM Tris-HCl pH 7.5, 50 mM NaCl, 1 mM DTT, 4% glycerol, room temperature, 30 min; GST-TFs on glutathione beads, 16-mer random dsDNA library, 0.1% formaldehyde crosslink after washing; high values mean tight binding
In assay [1] the target is T1, FEV (Homo sapiens, UniProt Q99581 1-238).
T1 sequence: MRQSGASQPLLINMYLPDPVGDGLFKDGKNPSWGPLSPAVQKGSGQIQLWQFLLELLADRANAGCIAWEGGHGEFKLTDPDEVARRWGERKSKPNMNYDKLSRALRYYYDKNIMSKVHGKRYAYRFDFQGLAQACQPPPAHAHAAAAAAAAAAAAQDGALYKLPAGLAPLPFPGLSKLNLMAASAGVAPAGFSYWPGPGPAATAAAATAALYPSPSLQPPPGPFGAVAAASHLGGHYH
The note with it: protein: recombinant; tags: N-terminal GST; dsDNA, one strand shown. In short, it runs like this: (§1)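 Binding signal is each hexamer's read frequency for a factor divided by its frequency in the tag-only sample. The factors were GST-fused human transcription factors from yeast, captured on glutathione beads, DNA-barcoded and pooled with that sample. Pools were incubated with 200 nmole of a random double-stranded 16-mer DNA library in Tris/NaCl/DTT/glycerol buffer at room temperature for 30 min, then washed, crosslinked with 0.1% formaldehyde, proximity-ligated with BsaI/T4 ligase (1 h, 37 °C), PCR-amplified and sequenced on an Illumina NextSeq500.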

The target in assay [2] is ETV5 (Homo sapiens, UniProt P41161 1-510). The note with it: protein: recombinant; tags: N-terminal GST; dsDNA, one strand shown. A digest of the protocol:
as §1

Assay [3] addresses HSF1 (Homo sapiens, UniProt Q00613 1-529). The following applies: protein: recombinant; tags: N-terminal GST; chain copies: 3; dsDNA, one strand shown. A digest of the protocol: as §1
Assay [4] concerns the target T2, SPIC (Homo sapiens, UniProt Q8N5J4 1-248).
T2 sequence: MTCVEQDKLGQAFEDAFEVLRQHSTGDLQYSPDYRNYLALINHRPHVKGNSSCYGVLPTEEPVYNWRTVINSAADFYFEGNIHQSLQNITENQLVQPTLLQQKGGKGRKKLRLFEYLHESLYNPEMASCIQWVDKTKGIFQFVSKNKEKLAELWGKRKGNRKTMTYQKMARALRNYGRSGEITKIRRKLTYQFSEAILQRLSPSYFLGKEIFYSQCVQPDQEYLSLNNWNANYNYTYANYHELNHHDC
The following applies: protein: recombinant; tags: N-terminal GST; dsDNA, one strand shown. A digest of the protocol: as §1

For assay [5], the target named is T3, ELK4 (Homo sapiens, UniProt P28324-2 1-405).
T3 sequence: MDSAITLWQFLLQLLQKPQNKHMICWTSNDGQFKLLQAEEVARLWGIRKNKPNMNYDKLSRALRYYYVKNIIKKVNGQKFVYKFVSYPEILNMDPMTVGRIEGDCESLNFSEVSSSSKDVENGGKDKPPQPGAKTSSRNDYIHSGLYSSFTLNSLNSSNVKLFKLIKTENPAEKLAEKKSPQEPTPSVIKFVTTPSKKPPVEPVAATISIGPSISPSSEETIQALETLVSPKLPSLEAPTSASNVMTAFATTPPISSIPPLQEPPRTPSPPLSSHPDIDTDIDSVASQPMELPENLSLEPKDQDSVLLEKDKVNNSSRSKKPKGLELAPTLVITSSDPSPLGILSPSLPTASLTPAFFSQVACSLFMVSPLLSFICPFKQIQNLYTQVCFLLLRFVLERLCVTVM
The note with it: protein: recombinant; tags: N-terminal GST; dsDNA, one strand shown. A digest of the protocol: as §1

Assay [6] deals with T4, ETV2 (Homo sapiens, UniProt O00321 1-342).
T4 sequence: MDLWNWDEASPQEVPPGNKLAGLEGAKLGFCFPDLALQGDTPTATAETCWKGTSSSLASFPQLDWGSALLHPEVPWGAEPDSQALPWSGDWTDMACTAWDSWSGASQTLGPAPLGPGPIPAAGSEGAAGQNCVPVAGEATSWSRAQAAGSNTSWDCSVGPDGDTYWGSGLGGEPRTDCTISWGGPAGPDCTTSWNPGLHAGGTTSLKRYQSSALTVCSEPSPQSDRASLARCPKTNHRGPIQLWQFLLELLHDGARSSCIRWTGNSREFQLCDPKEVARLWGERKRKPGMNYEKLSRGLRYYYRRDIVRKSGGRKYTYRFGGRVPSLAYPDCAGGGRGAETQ
The following applies: protein: recombinant; tags: N-terminal GST; dsDNA, one strand shown. A digest of the protocol: as §1

The target of assay [7] is T5, ELF3 (Homo sapiens, UniProt P78545 1-371).
T5 sequence: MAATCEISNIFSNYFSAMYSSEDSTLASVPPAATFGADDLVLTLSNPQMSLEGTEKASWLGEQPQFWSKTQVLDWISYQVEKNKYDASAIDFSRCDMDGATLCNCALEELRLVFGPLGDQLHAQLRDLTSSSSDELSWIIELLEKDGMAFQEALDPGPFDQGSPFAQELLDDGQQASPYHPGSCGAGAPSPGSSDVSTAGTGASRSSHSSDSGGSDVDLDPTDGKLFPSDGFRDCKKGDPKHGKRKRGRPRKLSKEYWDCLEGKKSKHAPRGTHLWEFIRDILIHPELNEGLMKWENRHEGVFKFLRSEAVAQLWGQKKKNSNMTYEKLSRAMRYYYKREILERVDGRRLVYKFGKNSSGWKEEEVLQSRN
The following applies: protein: recombinant; tags: N-terminal GST; dsDNA, one strand shown. In short, it runs like this:
as §1

In assay [8] the target is ETV1 (Homo sapiens, UniProt P50549 1-477). The note with it: protein: recombinant; tags: N-terminal GST; dsDNA, one strand shown. In short, it runs like this:
as §1

Assay [9] addresses ELF4 (Homo sapiens, UniProt Q99607 1-663). The note with it: protein: recombinant; tags: N-terminal GST; dsDNA, one strand shown. A digest of the protocol: as §1
The target of assay [10] is CRX (Homo sapiens, UniProt O43186 1-299). The note with it: protein: recombinant; tags: N-terminal GST; dsDNA, one strand shown. In short, it runs like this:
as §1

ETV5, sequence (P41161 whole entry): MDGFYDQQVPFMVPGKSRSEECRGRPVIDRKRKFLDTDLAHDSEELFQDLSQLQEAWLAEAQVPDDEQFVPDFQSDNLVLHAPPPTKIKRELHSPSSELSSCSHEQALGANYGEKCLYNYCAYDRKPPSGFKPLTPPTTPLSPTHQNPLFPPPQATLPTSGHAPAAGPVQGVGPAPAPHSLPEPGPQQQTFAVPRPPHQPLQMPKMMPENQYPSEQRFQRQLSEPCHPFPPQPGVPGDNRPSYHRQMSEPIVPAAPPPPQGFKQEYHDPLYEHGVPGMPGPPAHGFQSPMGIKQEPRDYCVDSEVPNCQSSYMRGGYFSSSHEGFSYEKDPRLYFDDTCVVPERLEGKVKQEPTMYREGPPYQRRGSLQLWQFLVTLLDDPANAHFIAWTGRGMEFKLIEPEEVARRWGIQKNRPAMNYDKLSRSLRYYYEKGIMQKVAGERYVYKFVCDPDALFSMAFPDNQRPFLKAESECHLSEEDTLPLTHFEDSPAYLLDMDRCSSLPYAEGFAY
ETV1, sequence (P50549 whole entry): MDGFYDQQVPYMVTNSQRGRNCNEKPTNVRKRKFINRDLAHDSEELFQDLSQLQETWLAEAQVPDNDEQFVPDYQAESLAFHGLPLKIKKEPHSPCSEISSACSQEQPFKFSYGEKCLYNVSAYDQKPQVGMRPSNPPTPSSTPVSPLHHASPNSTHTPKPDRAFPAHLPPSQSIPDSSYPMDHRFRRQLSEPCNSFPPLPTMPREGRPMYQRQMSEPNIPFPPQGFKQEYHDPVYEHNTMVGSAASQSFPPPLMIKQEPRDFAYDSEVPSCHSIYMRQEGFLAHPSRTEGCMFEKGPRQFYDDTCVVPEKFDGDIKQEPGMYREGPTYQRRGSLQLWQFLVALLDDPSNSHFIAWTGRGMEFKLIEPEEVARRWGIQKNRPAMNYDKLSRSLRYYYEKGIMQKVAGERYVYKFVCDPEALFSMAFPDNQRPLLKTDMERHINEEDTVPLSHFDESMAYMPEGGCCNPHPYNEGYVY
HSF1, sequence (Q00613 whole entry): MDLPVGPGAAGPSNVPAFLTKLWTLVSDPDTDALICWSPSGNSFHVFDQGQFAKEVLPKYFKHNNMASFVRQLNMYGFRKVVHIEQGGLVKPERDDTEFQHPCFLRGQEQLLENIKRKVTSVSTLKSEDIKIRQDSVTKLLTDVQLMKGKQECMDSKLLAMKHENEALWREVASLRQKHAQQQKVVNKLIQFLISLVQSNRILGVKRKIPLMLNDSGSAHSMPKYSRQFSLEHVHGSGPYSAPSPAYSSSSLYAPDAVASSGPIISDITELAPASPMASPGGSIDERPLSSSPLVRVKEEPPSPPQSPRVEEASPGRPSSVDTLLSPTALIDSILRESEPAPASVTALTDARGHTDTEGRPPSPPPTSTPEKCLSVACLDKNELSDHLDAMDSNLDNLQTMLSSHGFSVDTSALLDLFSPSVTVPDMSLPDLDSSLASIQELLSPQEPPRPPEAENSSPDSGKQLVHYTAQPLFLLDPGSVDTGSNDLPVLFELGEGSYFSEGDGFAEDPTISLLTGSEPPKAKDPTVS
CRX, sequence (O43186 whole entry): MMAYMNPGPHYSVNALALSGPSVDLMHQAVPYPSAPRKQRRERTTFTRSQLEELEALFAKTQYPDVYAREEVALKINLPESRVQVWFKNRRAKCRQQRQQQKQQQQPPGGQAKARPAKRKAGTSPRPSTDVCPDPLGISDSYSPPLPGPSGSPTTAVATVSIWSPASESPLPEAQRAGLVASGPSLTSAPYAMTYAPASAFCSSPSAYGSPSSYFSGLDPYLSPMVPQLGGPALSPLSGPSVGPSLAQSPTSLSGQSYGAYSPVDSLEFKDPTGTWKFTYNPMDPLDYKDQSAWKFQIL
ELF4, sequence (Q99607 whole entry): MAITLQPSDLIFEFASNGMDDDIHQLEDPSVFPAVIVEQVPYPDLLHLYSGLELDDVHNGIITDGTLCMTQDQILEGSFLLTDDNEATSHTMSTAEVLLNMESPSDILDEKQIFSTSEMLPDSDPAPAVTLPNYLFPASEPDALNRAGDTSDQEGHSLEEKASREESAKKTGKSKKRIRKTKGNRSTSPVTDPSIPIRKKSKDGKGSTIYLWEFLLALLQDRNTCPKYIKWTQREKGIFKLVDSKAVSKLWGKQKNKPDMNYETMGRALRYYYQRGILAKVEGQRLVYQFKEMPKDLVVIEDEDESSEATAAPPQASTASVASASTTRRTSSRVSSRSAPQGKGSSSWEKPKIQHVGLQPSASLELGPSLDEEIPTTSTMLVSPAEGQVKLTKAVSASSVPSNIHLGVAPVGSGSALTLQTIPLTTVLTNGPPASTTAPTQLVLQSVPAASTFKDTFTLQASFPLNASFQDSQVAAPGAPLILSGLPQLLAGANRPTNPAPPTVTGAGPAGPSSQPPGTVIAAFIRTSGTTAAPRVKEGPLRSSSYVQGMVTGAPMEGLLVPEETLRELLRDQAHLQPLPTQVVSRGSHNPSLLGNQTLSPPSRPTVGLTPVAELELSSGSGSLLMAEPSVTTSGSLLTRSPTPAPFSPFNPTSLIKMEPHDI

With TCGCGC, the binding signal in assay [1] is 1.03 fold enrichment (6-mer frequency, TF over GST control); in assay [2] it was 1.02 fold enrichment (6-mer frequency, TF over GST control); in assay [3], 1.1 fold enrichment (6-mer frequency, TF over GST control); in [4] it was 1.25 fold enrichment (6-mer frequency, TF over GST control); in [5], 1.03 fold enrichment (6-mer frequency, TF over GST control); in [6], 1.08 fold enrichment (6-mer frequency, TF over GST control). The binding signal was 1.05 fold enrichment (6-mer frequency, TF over GST control) in assay [7] and 1.13 fold enrichment (6-mer frequency, TF over GST control) in assay [8].

As for TTCATA, the binding signal is 1.12 fold enrichment (6-mer frequency, TF over GST control) in assay [1]; 1.1 fold enrichment (6-mer frequency, TF over GST control) in assay [2]; 1.05 fold enrichment (6-mer frequency, TF over GST control) in assay [3]; 1.19 fold enrichment (6-mer frequency, TF over GST control) in assay [9]; 1.2 fold enrichment (6-mer frequency, TF over GST control) in [5]; 1.06 fold enrichment (6-mer frequency, TF over GST control) in assay [6]. The binding signal was 1.24 fold enrichment (6-mer frequency, TF over GST control) in [7]; 1.2 fold enrichment (6-mer frequency, TF over GST control) in assay [10]; 1.24 fold enrichment (6-mer frequency, TF over GST control) in assay [8].

On to CAGATT, for which the binding signal in assay [1] is 1 fold enrichment (6-mer frequency, TF over GST control); in [2] it was 1 fold enrichment (6-mer frequency, TF over GST control); in assay [3] it was 1.75 fold enrichment (6-mer frequency, TF over GST control); in [9], 1.06 fold enrichment (6-mer frequency, TF over GST control); in assay [5] it was 1.01 fold enrichment (6-mer frequency, TF over GST control); in [6], 1.02 fold enrichment (6-mer frequency, TF over GST control). The binding signal in assay [7] was 1.06 fold enrichment (6-mer frequency, TF over GST control); in [10] it was 2.1 fold enrichment (6-mer frequency, TF over GST control); in assay [8], 1.03 fold enrichment (6-mer frequency, TF over GST control).

For CTTTCG, the binding signal was 1.26 fold enrichment (6-mer frequency, TF over GST control) in assay [1]; 1.27 fold enrichment (6-mer frequency, TF over GST control) in [2]; 1.65 fold enrichment (6-mer frequency, TF over GST control) in [3]; 1.19 fold enrichment (6-mer frequency, TF over GST control) in assay [9]; 1.4 fold enrichment (6-mer frequency, TF over GST control) in assay [5]; 1.3 fold enrichment (6-mer frequency, TF over GST control) in assay [6]. Also, the binding signal in assay [7] was 1.4 fold enrichment (6-mer frequency, TF over GST control); in assay [10] it was 1.37 fold enrichment (6-mer frequency, TF over GST control); in assay [8], 1.36 fold enrichment (6-mer frequency, TF over GST control).

For CTATAG, the binding signal in assay [1] was 1.04 fold enrichment (6-mer frequency, TF over GST control); in [2] it was 1.1 fold enrichment (6-mer frequency, TF over GST control); in assay [3] it was 1.03 fold enrichment (6-mer frequency, TF over GST control); in assay [9], 1.02 fold enrichment (6-mer frequency, TF over GST control); in assay [5], 1.14 fold enrichment (6-mer frequency, TF over GST control); in assay [6], 1.27 fold enrichment (6-mer frequency, TF over GST control). For the same sequence, the binding signal in assay [7] is 1.04 fold enrichment (6-mer frequency, TF over GST control); in assay [10], 1.05 fold enrichment (6-mer frequency, TF over GST control); in assay [8], 1.01 fold enrichment (6-mer frequency, TF over GST control).

In the case of AGCTAA, the binding signal in [1] is 1.03 fold enrichment (6-mer frequency, TF over GST control); in [2] it was 1.06 fold enrichment (6-mer frequency, TF over GST control); in assay [3], 1.27 fold enrichment (6-mer frequency, TF over GST control); in [9] it was 1.14 fold enrichment (6-mer frequency, TF over GST control); in [5] it was 1.1 fold enrichment (6-mer frequency, TF over GST control); in assay [6], 1.01 fold enrichment (6-mer frequency, TF over GST control). The binding signal in [7] is 1.09 fold enrichment (6-mer frequency, TF over GST control); in assay [10], 1.65 fold enrichment (6-mer frequency, TF over GST control); in assay [8], 1.1 fold enrichment (6-mer frequency, TF over GST control).

Turning to TAAGCG, the binding signal in assay [2] was 1.02 fold enrichment (6-mer frequency, TF over GST control); in assay [3], 1.34 fold enrichment (6-mer frequency, TF over GST control); in assay [4], 1.04 fold enrichment (6-mer frequency, TF over GST control); in [6], 1.05 fold enrichment (6-mer frequency, TF over GST control); in assay [7] it was 1.19 fold enrichment (6-mer frequency, TF over GST control); in assay [10] it was 1.86 fold enrichment (6-mer frequency, TF over GST control). For the same sequence, in assay [8], the binding signal is 1 fold enrichment (6-mer frequency, TF over GST control).
